Consider five compounds from the supplement of paper PMC4954754.

Values joined by “and” are separate entries in the source; they are usually repeats but may differ in a detail not shown here. Equal values may be shown once. ± gives the uncertainty stated by the source.

For the test, the system named is HEK293T-Rex ERSE-FLuc. As to the kind of experiment: ERSE-FLuc reporter activation, triplicate confirmation, relative to 500 nM thapsigargin (% of thapsigargin); higher = stronger ATF6/ERSE reporter activation. To be noted: 6.8 µM; 18 h; screen: confirmation. As to the method:
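HEK293T-Rex cells stably expressing the ERSE-firefly luciferase (BiP promoter, ATF6-preferring) or XBP1-splicing Renilla luciferase (IRE1/XBP1s) reporter, 1536-well plates, compound at 6.8 µM for 18 hr at 37 °C; luminescence read […] and expressed as % activation = 100*(compound - median DMSO)/(median 500 nM thapsigargin - median DMSO). Primary screen was single-pass; confirmation screen in triplicate (mean ± SD).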
In turn, `CC(=O)NC1C(OC2OC(CC(O)C3OC(n4ccc(=O)[nH]c4=O)C(O)C3O)C(O)C(O)C2NC(=O)/C=C\CCCCCCCCCC(C)C)OC(CO)C(O)C1O` (stereo not given) displayed an ERSE-FLuc reporter activation of 162 ± 5.7.

In turn, `CNc1ccc2oc(C[C@H]3O[C@@]4(CC[C@H]3C)O[C@H]([C@H](C)C(=O)c3ccc[nH]3)[C@H](C)C[C@H]4C)nc2c1C(=O)O` gave an ERSE-FLuc reporter activation of 63.9 ± 3.1.

On to `C/C=C(/C)C(=O)O[C@H]1C(C)=C2[C@H]([C@@H]1OC(=O)CCCCCCC)[C@@](C)(OC(C)=O)C[C@H](OC(=O)CCC)[C@@]1(O)[C@H]2OC(=O)[C@@]1(C)O`, for which the ERSE-FLuc reporter activation is 109 and 88.

For `O=C(CCCN1CCC2(CC1)C(=O)NCN2c1ccccc1)c1ccc(F)cc1`, the ERSE-FLuc reporter activation was determined as 163 ± 21.

`O=C(CCCN1CCC2(CC1)C(=O)N(Cc1cccc(F)c1)CN2c1ccccc1)c1ccc(F)cc1` registered an ERSE-FLuc reporter activation of 215 ± 16.
